{"source": "PubChem BioAssay AID1224817", "about": "(Yan Lab, Georgia Cancer Center, Augusta University, 2016)", "note": "Out of some 2,000 compounds screened, about 25 (1%) were called active.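 The calls were made as follows: active = log2 luciferase ratio at or below -0.5849, meaning signal at two thirds of solvent-only control or lower; inactive = the rest.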 Many of the other results were omitted from the sample, so actives are more common in it than they were."}
{"assay": "inhibitors of EIF4E gene expression, primary screen, cell-based, HT1080, luciferase reporter (AID 1224817);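 also: luciferase reports endogenous eIF4E expression since it is co-expressed from the native EIF4E locus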", "details": "HT1080 EIF4E-luc2 knock-in reporter, 16 h, at 2.5 µM, active compounds read low"}
{"smiles": "CCC(C(=O)C(C)C(O)C(C)CCc1ccc(C)c(O)c1C(=O)O)C1OC(CC)(C2CCC(O)(CC)C(C)O2)CC1C", "note": "(centres undefined)", "log2 luciferase activity ratio": "-0.243 (inactive)"}
{"smiles": "N=C(N)SCCN1CCCCC1", "log2 luciferase activity ratio": "0.0135 (inactive)"}
{"smiles": "COC(=O)C1OC(SCCN)C(O)C(O)C1O", "note": "(centres undefined)", "log2 luciferase activity ratio": "0.246 (inactive)"}
{"smiles": "O=C1C(Cl)=C(Sc2nnc3c4ccccc4c4ccccc4c3n2)C(=O)c2ccccc21", "log2 luciferase activity ratio": "0.552 (inactive)"}
{"smiles": "Nc1nc2c(c(=O)[nH]1)NC(CCNc1ccc(C(=O)O)cc1)CN2", "note": "(centres undefined)", "log2 luciferase activity ratio": "-0.0715 (inactive)"}
{"smiles": "O=S(=O)(O)C(c1ccccc1)C(O)c1ccccc1", "note": "(centres undefined)", "log2 luciferase activity ratio": "-0.161 (inactive)"}
{"smiles": "O=C(O)/C(=C/c1ccccc1)c1ccccc1", "log2 luciferase activity ratio": "-0.172 (inactive)"}
{"smiles": "O=C(O)CSCC(=O)c1ccccc1", "log2 luciferase activity ratio": "-0.355 (inactive)"}
{"smiles": "CN1CCN(CC(=O)N2c3ccccc3Sc3cc4ccccc4cc32)CC1", "log2 luciferase activity ratio": "0.0693 (inactive)"}
{"smiles": "CC(C)Cn1cnc2c(Sc3c([N+](=O)[O-])ncn3C)nc(N)nc21", "log2 luciferase activity ratio": "-0.473 (inactive)"}
{"smiles": "Nc1ccc2[nH]cc(CCC(=O)O)c2c1", "log2 luciferase activity ratio": "-0.0435 (inactive)"}
{"smiles": "C=C1C(=O)OC2C1C(OC(=O)/C(C)=C/C)CC(O)(CCl)C1C(OC(C)=O)C=C(C)C21O", "note": "(centres undefined)", "log2 luciferase activity ratio": "-1.14 (active)"}
{"smiles": "CC(=O)NC1CONC1=O", "note": "(centres undefined)", "log2 luciferase activity ratio": "-0.303 (inactive)"}
{"smiles": "OCCNc1ncnc2c1ncn2C1OC(CO)C(O)C1O", "note": "(centres undefined)", "log2 luciferase activity ratio": "-0.0424 (inactive)"}
{"smiles": "CC(=O)CC(=O)Nc1ccc2ccccc2c1", "log2 luciferase activity ratio": "0.376 (inactive)"}
{"smiles": "O=C(O)C(O)C(O)C(O)C(=O)CO", "note": "(centres undefined)", "log2 luciferase activity ratio": "-0.272 (inactive)"}
{"smiles": "O=C(O)c1ccc(C(=O)O)c(C(=O)O)c1.[NH-]C1CCCCC1[NH-].[Pt+2]", "log2 luciferase activity ratio": "0.127 (inactive)"}
{"smiles": "COc1ccc2nc3cc(Cl)ccc3c(Nc3ccc(O)c(CN4CCN(C)CC4)c3)c2c1", "log2 luciferase activity ratio": "0.0343 (inactive)"}
{"smiles": "Cc1ccc(S(=O)(=O)OCC(=O)O)cc1", "log2 luciferase activity ratio": "0.01 (inactive)"}
{"smiles": "NC(N)=NC(N)=Nc1ccc(S(N)(=O)=O)cc1", "log2 luciferase activity ratio": "-0.0076 (inactive)"}
{"smiles": "Cc1ccc2nc(-c3ccc(NC(=O)c4ccc(N)cc4)c(S(=O)(=O)O)c3)sc2c1", "log2 luciferase activity ratio": "0.394 (inactive)"}
{"smiles": "COc1cccc2c1C(CO)N1C(C#N)C3CC(C(=O)O)C(C1C2)N3C", "note": "(centres undefined)", "log2 luciferase activity ratio": "-1.55 (active)"}
{"smiles": "C[C@@H]1C(=O)C[C@H]2C(C)(C)CCC[C@]2(C)[C@@]1(O)CCc1ccoc1", "log2 luciferase activity ratio": "-0.608 (active)"}
{"smiles": "Oc1c(Cl)cc(C(c2cc(Cl)c(O)c(Cl)c2)C(c2cc(Cl)c(O)c(Cl)c2)c2cc(Cl)c(O)c(Cl)c2)cc1Cl", "log2 luciferase activity ratio": "-0.198 (inactive)"}
{"smiles": "Nc1nc(Cl)cc(NCCO)n1", "log2 luciferase activity ratio": "-0.615 (active)"}
{"smiles": "O=C(O)C/C=C/CC(=O)O", "log2 luciferase activity ratio": "-0.0603 (inactive)"}
{"smiles": "CN(C)CC(O)c1ccc(Cl)c2ccccc12", "note": "(centres undefined)", "log2 luciferase activity ratio": "-0.0364 (inactive)"}
{"smiles": "O=C(O)C1C(C(=O)O)C2C(=O)C=CC1N2Cc1ccccc1", "note": "(centres undefined)", "log2 luciferase activity ratio": "0.0328 (inactive)"}
{"smiles": "O=C(O)[C@@H]1[C@H](C(=O)O)[C@H](C(=O)O)C[C@@H]1C(=O)O", "log2 luciferase activity ratio": "-0.306 (inactive)"}
{"smiles": "OCCN(CO)CO", "log2 luciferase activity ratio": "-0.297 (inactive)"}
{"smiles": "COc1ccc(C[N+](C)(C)N)cc1OC", "log2 luciferase activity ratio": "-0.225 (inactive)"}
{"smiles": "NNC(=O)Cc1cccnc1", "log2 luciferase activity ratio": "0.269 (inactive)"}
{"smiles": "O=[N+]([O-])c1cc(Cl)cc2c1nc(NCCO)c1ccccc12", "log2 luciferase activity ratio": "0.0337 (inactive)"}
{"smiles": "Cc1cc2ccccc2c[n+]1CC(O)C[n+]1cc2ccccc2cc1C", "log2 luciferase activity ratio": "-0.0398 (inactive)"}
{"smiles": "N=C1C(O)C2(I)c3ccccc3N3C(=N)C(O)C4c5ccccc5N1C4C32", "note": "(centres undefined)", "log2 luciferase activity ratio": "0.988 (inactive)"}
{"smiles": "O=C(O)CC(C(=O)O)c1ccccc1[N+](=O)[O-]", "note": "(centres undefined)", "log2 luciferase activity ratio": "-0.346 (inactive)"}
{"smiles": "NC(=O)N/N=C1/CCC(O)CC1CC(=O)O", "note": "(centres undefined)", "log2 luciferase activity ratio": "-0.0076 (inactive)"}
{"smiles": "O=C(O)/C(=C\\c1ccc(O)cc1)c1cccc2ccccc12", "log2 luciferase activity ratio": "-0.199 (inactive)"}
{"smiles": "Cc1ccc(C2(C)CC/C(=N/N=C3/CCC(C)(c4ccc(C)c(C)c4)c4cc(C)c(C)cc43)c3cc(C)c(C)cc32)cc1C", "note": "(centres undefined)", "log2 luciferase activity ratio": "0.135 (inactive)"}
{"smiles": "NNC(=O)CCc1ccc2ccc3ccccc3c2c1", "log2 luciferase activity ratio": "-0.0063 (inactive)"}
{"smiles": "O=P(O)(CCP(=O)(O)c1ccccc1)c1ccccc1", "log2 luciferase activity ratio": "0.225 (inactive)"}
{"smiles": "Cc1c2ccccc2c(CSC(=N)N)c2ccccc12", "log2 luciferase activity ratio": "-2.19 (active)"}
{"smiles": "NC(CCCCO)C(=O)O", "note": "(centres undefined)", "log2 luciferase activity ratio": "0.0343 (inactive)"}
{"smiles": "Cc1cc(N=Cc2c(CO)cnc(C)c2O)c(N=Cc2c(CO)cnc(C)c2O)cc1C.[Zn]", "log2 luciferase activity ratio": "0.374 (inactive)"}
{"smiles": "C=C[C@]1(C)C[C@@H](OC(=O)CO)[C@@]2(C)[C@H](C)CC[C@]3(CCC(=O)[C@H]32)[C@@H](C)[C@@H]1O", "log2 luciferase activity ratio": "0.127 (inactive)"}
{"smiles": "O=C1N[C@@H]([C@H]2CC[C@H](Cl)CN2)C(=O)N[C@H]1[C@H]1CC[C@H](Cl)CN1", "log2 luciferase activity ratio": "-0.835 (active)"}
{"smiles": "Cn1c([N+](=O)[O-])cnc1CN1CCN(CCO)CC1", "log2 luciferase activity ratio": "0.268 (inactive)"}
{"smiles": "CC1=CC(C2/C(=N/O)C=C(C)CC2(C)C)C(O)C(C)(C)C1", "note": "(centres undefined)", "log2 luciferase activity ratio": "-0.118 (inactive)"}
{"smiles": "O=C(O)Cc1c(O)ccc2ccccc12", "log2 luciferase activity ratio": "-0.364 (inactive)"}
{"smiles": "CN(C)CCN(c1ccccn1)c1ccccn1", "log2 luciferase activity ratio": "-0.0299 (inactive)"}
{"smiles": "CS(=O)(=O)Nc1ccc(Nc2c3ccccc3nc3ccccc23)cc1", "log2 luciferase activity ratio": "0.308 (inactive)"}
{"smiles": "O=C(Nc1ccc(Nc2ccc3c(c2)C(=O)c2ccccc2C3=O)c2c1C(=O)c1ccccc1C2=O)c1ccccc1", "log2 luciferase activity ratio": "0.326 (inactive)"}
{"smiles": "O=C(O)c1cccc(CN2CCCCC2)c1", "log2 luciferase activity ratio": "0.0092 (inactive)"}
{"smiles": "COC(=O)[C@]1(C)CCC[C@]2(C)C3=CC(=O)[C@@]4(C(C)C)O[C@H]4[C@]3(O)CC[C@@H]12", "log2 luciferase activity ratio": "-0.359 (inactive)"}
{"smiles": "C/C(=N\\NC(=O)c1ccncc1)c1ccccc1Cl", "log2 luciferase activity ratio": "0.497 (inactive)"}
{"smiles": "C[N+]1(CCC(=O)c2ccccc2)CCC2CCC(C2)C1", "note": "(centres undefined)", "log2 luciferase activity ratio": "0.0296 (inactive)"}
{"smiles": "O=C(O)CC(Sc1ccccc1)c1ccccc1", "note": "(centres undefined)", "log2 luciferase activity ratio": "0.113 (inactive)"}
{"smiles": "Nc1ccc(S(=O)(=O)NCCS(=O)(=O)O)cc1", "log2 luciferase activity ratio": "-0.13 (inactive)"}
{"smiles": "Cc1c2cccc(Sc3ccccc3)c2c2c3c(cccc13)[S+](c1ccccc1)C2", "note": "(centres undefined)", "log2 luciferase activity ratio": "0.38 (inactive)"}
